# Source: PubChem BioAssay (NCATS)
# Where “and” joins values, the source holds several entries; their conditions need not be identical. Identical values can stand only once. Records with an inconclusive call do not appear. Calls of active or inactive are those of the source. Unless noted, calls come from the whole dose curve; as a rule, active = well fitted curve in the direction sought with a large enough effect; inconclusive = small, poorly fitted or top-dose-only effect, or another doubt; inactive = no such curve, though single readings can be large; an effect the other way counts as inactive or inconclusive.
# Key:
# [1] = AP1 Signaling Pathway (AID 357; active = well fitted curve in either direction with a large enough effect, not every such curve was filed as active;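 note: ME-180 reporter cells stimulated with EGF at its EC50 level; % is set by controls: 0 for no effect and ±100 for the full control effect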); conditions: ME-180 AP-1-bla reporter, EGF-induced, beta-lactamase ratio, 5 h
# In short: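 Read-out was the 460nm/530nm emission ratio (excitation 405nm) after CCF4 loading for 2.5 hours at room temperature. Cells carried an AP-1-driven beta-lactamase reporter, were stimulated with EC50 EGF plus compound for 5 hours, and AC50 values came from titrations.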
# [2] = NFAT Signaling Pathway (AID 444; active = well fitted curve in either direction with a large enough effect, not every such curve was filed as active;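 note: carbachol stimulus at about its EC50 of 1 µM final; % is set by controls: 0 for no effect and ±100 for the full control effect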); conditions: Jurkat NFAT-bla M1, carbachol, beta-lactamase ratio, 5 h
# In short: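 Jurkat cells carrying an NFAT-driven β-lactamase reporter and co-transfected muscarinic M1 receptor were treated with compound plus carbachol (1 uM final, an EC50 level) for 5 h at 37 °C. CCF4 loading followed for 1 h at RT; 460/530 nm ratio gave %activity.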
# [3] = Stat Signaling Pathway (AID 446; active = well fitted curve in either direction with a large enough effect, not every such curve was filed as active;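 note: ME-180 cervical cancer cells given 40 pM IL-6 alongside compound; SIE-controlled beta-lactamase reporter measured as 460/530 nm FRET emission ratio; % is set by controls: 0 for no effect and ±100 for the full control effect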); conditions: ME-180 SIE beta-lactamase reporter, IL-6 stimulated, 5 h
# In short: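 Screening format detects activators and inhibitors alike: ME-180 SIE-bla cells stimulated at 40 pM IL-6 for 5 hrs with compound, then dual-emission beta-lactamase read at 405 nm excitation.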
# [4] = target: Glucocorticoid receptor (Homo sapiens) (UniProt P04150); assay: GR-GFP Redistribution (AID 450;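 active = compounds whose dose series gives a full or clear partial fitted curve of increased nuclear translocation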; note: potency is the fitted concentration of half-maximal effect); conditions: U2OS GR-GFP nuclear translocation, laser cytometry, 2 h
# [5] = target: Glucocorticoid receptor (Homo sapiens) (UniProt P04150); assay: GR-EFC Redistribution (AID 451; calls by dose curve; note: potency is the fitted concentration of half-maximal effect); conditions: CHO-K1 GR-EFC translocation, beta-gal luminescence, 2 h
# In short: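 CHO-K1 cells stably expressing nuclear-localized β-gal enzyme acceptor and GR fused C-terminally to the enzyme donor fragment; ligand-driven nuclear translocation restores β-gal by complementation. Compounds titrated up to 46 uM final, 2 h at 37 °C; luminescence read.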
# [6] = target: Mitogen-activated protein kinase 10 (Mus musculus) (UniProt Q61831); assay: JNK3 AlphaScreen Assay (AID 530; active = well fitted curve in either direction with a large enough effect, not every such curve was filed as active;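 note: kinase came from lysate of stimulated human HepG2 cells; signal reports phosphorylation of biotinylated GST-cJun 1-79 at Ser73 with 10 µM ATP; % is set by controls: 0 for no effect and ±100 for the full control effect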); conditions: JNK3 lysate, c-Jun phosphorylation; series mostly up to 57.1 µM
# In short: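 JNK3 came from HepG2 lysates pre-activated with IL-1beta and TNF-alpha and phosphorylated biotinylated GST-cJun (1-79) at 10 uM ATP, pH 7.6, room temperature. Compounds were titrated. AlphaScreen signal used anti-phospho-cJun (Ser73) antibody.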
# [7] = target: alpha-glucosidase (Oryza sativa, rice) (UniProt Q653V4); assay: Counterscreen for Glucocerebrosidase Inhibitors: qHTS Assay for Rice alpha-Glucosidase at pH 5.0 (AID 997); conditions: rice alpha-glucosidase enzyme activity; series mostly up to 76.9 µM;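 note: 0% = full activity with enzyme and -100% = basal without enzyme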
# In short: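 Rice alpha-glucosidase (4 nM final) with 400 uM 4-methylumbelliferyl-alpha-D-glucopyranoside in citrate buffer pH 5.0, 20 min at room temperature, stopped at pH 10; fluorescence 365/440 nm, compounds 0.7 nM–77 uM, AC50 from Hill fits.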
# [8] = qHTS Assay for Lipid Storage Modulators (AID 1519; calls by dose curve); conditions: Drosophila S3 cells, BODIPY lipid droplet/cell ratio, laser cytometry, cells loaded with oleic acid; for activity change, negative = inhibition: at 25.7 µM (top of the series)
# In short: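 Cells seeded at 5,000 per well were treated with compounds over a concentration series and loaded with oleic acid (400 uM, as added). Lipid droplet fluorescence (488 nm excitation, 500-530 nm channel) was read by laser-scanning cytometry and normalized to 20 uM Triacsin C.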
# [9] = target: Ubiquitin carboxyl-terminal hydrolase 1 (Homo sapiens) (UniProt O94782); assay: Inhibitors of USP1/UAF1: Pilot qHTS (AID 504865); conditions: purified USP1/UAF1, Ub-rhodamine cleavage fluorescence; series mostly up to 54.9 µM;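 note: rhodamine fluorescence freed from ubiquitin-rhodamine substrate followed over time; top concentration of the series differs between compounds; % is set by controls: 0 for no effect and ±100 for the full control effect; nearly all actives have a fitted effect of over 35% in size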
# In short: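 Enzyme-free wells gave the negative control, while test wells held 1nM USP1/UAF1 preincubated with compound for 15 min at room temperature. Ub-Rho at 150nM final started the reaction, and fluorescence at 480/540 nm was recorded kinetically.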
# [10] = target: Cytochrome P450 1A2 (Homo sapiens) (UniProt P05177); assay: p450-cyp1a2 (AID 410; calls by dose curve; note: potency is the fitted concentration of half-maximal effect;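 for activity change, negative = inhibition: -100% = full effect of reference inhibitor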); conditions: recombinant CYP1A2, luciferin-ME demethylation, luminescence; series mostly up to 57 µM
# In short: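 Human CYP1A2 (20nM) demethylated Luciferin-ME at its Km (100uM) in 100mM KPO4. After 10 min compound preincubation, NADPH regeneration ran the reaction 60 min at room temperature. Luciferin was read by luminescence, normalized to 57 uM furafylline.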
# [11] = target: 3',5'-cyclic-AMP phosphodiesterase 4B (Homo sapiens) (UniProt Q07343); assay: qHTS Assay for Inhibitors of PDE-IV (AID 607; active = well fitted activation curve with a large enough effect in the main read-out, with a control signal flat, not every such curve was filed as active; note: % of control where 0% means no effect); conditions: HEK293 ACTOne CNG channel cells, membrane potential fluorescence; series mostly up to 22.9 µM
# In short: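 The readout is membrane depolarisation from a cAMP-sensing CNG channel, detected with a potential dye at ex 535/em 590. Cells were HEK293-derived (endogenous PDE-IV) at 1000 cells/well, titrated up to 22.9 uM final.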
# [12] = target: ATP-dependent 6-phosphofructokinase (Trypanosoma brucei brucei) (UniProt O15648); assay: qHTS Assay to Find Inhibitors of T. brucei phosphofructokinase: hit validation (AID 492961); conditions: T. brucei PFK, ADP-Glo luminescence; series mostly up to 24.3 µM
# In short: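 PFK 1.25 nM, F6P 0.5 mM, ATP 0.1 mM, MgCl2 5 mM, 0.1 M TEA pH 8.0, Tween20 0.01%, BSA 0.1%; 45 min RT. ADP-Glo two-step detection, luminescence. qHTS titration; curve fitting with curve-class categorization.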
# [13] = target: Luciferin 4-monooxygenase (Photinus pyralis) (UniProt P08659); assay: Biochemical firefly luciferase enzyme assay for NPC (AID 624030);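 note: purified P. pyralis luciferase at 10 nM with luciferin and ATP substrate; 0% = DMSO and -100% = full luciferase inhibition by PTC124 control; nearly all actives have a fitted effect of over 70% in size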; conditions: purified P. pyralis luciferase, luminescence, 5 min; series mostly up to 58.6 µM
# In short: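 Counter-screen for direct inhibition of the luciferase enzyme by approved-drug library compounds, run at 10 nM enzyme in 50 mM Tris acetate (final). Luminescence was read within 5 min of enzyme-buffer addition and normalized to PTC124 versus DMSO (0%).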
# AS120 = assay: qHTS profiling for inhibitors of Plasmodium falciparum proliferation (AID 504749);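 note: 0% = DMSO vehicle and full inhibition = artemisinin control; nearly all actives have a fitted effect of over 60% in size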; conditions: P. falciparum in erythrocytes, SYBR Green DNA, 72 h; series mostly up to 28.7 µM
# In short: (§1)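 P. falciparum-infected erythrocytes (0.3% parasitemia, 2.5% hematocrit final) were exposed to compounds for 72 h at 37 C in 5% CO2, then lysed with SYBR Green buffer overnight at room temperature; parasite DNA fluorescence was normalized to artemisinin and DMSO controls.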
# CP238 = assay: as above; conditions: P. falciparum in erythrocytes, SYBR Green DNA, 72 h; series mostly up to 12.8 µM
# In short: as §1
# CP250 = assay: as above; conditions: P. falciparum in erythrocytes, SYBR Green DNA, 72 h; series mostly up to 12.8 µM
# In short: as §1
# CP262 = assay: as above; conditions: P. falciparum in erythrocytes, SYBR Green DNA, 72 h; series mostly up to 12.8 µM
# In short: as §1
# CP265 = assay: as above; conditions: P. falciparum in erythrocytes, SYBR Green DNA, 72 h; series mostly up to 12.8 µM
# In short: as §1
# FAB9 = assay: as above; conditions: P. falciparum in erythrocytes, SYBR Green DNA, 72 h; series mostly up to 12.8 µM
# In short: as §1
# [14] = as above; conditions: P. falciparum in erythrocytes, SYBR Green DNA, 72 h
# In short: as §1
# [15] = measured here: cell count channel max response
# [16] = measured here: lipid channel max response
# [17] = at 7.69 µM (top of the series) unless noted
# Sequence of Cytochrome P450 1A2 (Homo sapiens) (P05177 whole entry, looked up): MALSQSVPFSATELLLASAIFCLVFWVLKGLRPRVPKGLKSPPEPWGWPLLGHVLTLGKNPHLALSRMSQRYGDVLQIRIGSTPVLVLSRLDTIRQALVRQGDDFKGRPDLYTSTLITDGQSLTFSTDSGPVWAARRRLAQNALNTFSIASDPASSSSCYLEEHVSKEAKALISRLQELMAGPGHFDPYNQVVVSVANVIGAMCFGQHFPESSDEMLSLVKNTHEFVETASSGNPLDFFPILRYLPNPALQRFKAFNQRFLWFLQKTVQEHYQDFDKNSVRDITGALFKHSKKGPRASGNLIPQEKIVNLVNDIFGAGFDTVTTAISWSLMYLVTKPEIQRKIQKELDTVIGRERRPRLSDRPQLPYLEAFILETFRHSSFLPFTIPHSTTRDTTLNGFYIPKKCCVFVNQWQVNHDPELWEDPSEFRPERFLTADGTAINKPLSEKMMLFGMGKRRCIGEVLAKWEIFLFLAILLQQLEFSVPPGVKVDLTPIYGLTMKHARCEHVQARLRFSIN
# Sequence of 3',5'-cyclic-AMP phosphodiesterase 4B (Homo sapiens) (Q07343 whole entry, looked up): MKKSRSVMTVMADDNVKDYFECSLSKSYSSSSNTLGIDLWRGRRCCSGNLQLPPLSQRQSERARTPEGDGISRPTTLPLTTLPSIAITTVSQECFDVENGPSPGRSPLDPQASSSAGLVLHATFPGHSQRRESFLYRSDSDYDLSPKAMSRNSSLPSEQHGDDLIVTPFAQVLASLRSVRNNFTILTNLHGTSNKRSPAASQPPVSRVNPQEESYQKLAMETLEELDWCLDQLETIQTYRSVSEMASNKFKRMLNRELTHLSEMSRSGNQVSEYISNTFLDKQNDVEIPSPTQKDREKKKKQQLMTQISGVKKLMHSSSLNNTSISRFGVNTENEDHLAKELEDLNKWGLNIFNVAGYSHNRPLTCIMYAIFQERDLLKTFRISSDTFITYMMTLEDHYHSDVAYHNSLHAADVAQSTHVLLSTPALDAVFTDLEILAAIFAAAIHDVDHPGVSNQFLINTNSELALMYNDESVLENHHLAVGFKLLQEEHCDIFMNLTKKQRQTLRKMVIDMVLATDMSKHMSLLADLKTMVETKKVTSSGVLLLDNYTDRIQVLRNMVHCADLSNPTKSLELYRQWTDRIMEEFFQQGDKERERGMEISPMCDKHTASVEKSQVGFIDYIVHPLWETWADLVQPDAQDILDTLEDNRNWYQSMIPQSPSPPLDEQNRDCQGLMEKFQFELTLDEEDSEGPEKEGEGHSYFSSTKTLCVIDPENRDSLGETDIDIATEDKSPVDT
# Sequence of Luciferin 4-monooxygenase (Photinus pyralis) (P08659 whole entry, looked up): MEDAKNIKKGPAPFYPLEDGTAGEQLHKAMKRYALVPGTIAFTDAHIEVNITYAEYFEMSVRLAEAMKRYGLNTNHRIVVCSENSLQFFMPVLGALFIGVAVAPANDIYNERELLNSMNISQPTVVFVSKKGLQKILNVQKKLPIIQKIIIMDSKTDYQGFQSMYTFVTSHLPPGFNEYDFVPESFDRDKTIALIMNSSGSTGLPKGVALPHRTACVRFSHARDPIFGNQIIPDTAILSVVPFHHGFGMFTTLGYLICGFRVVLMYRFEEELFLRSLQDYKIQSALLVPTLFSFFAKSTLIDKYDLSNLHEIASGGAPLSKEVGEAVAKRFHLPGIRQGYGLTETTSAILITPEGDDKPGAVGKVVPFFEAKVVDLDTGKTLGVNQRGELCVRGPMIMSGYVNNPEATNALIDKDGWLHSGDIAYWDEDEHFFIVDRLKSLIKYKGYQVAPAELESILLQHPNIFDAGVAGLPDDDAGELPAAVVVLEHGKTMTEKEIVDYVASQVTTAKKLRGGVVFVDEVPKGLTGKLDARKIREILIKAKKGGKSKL
# Sequence of Ubiquitin carboxyl-terminal hydrolase 1 (Homo sapiens) (O94782 whole entry, looked up): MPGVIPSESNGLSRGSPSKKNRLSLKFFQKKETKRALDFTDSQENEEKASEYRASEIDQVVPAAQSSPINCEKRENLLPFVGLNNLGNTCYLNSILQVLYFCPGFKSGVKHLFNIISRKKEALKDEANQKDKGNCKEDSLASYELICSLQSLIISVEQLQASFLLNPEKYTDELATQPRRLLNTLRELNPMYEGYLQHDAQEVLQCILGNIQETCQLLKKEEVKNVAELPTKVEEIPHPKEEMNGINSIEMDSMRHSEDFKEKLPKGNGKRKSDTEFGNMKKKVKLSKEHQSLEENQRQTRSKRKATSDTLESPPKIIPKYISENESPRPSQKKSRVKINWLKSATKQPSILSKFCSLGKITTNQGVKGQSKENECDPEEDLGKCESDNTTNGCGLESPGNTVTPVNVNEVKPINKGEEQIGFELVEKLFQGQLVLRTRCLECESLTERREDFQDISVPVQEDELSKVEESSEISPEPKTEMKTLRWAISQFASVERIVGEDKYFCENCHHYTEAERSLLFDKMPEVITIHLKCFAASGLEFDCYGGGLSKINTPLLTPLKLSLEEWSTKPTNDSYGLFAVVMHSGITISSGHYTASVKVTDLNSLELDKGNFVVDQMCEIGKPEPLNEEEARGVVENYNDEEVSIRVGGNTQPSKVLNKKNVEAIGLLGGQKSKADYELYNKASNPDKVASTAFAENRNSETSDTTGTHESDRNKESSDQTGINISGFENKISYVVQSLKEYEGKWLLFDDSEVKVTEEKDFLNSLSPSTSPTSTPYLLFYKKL
# Sequence of ATP-dependent 6-phosphofructokinase (Trypanosoma brucei brucei) (O15648 whole entry, looked up): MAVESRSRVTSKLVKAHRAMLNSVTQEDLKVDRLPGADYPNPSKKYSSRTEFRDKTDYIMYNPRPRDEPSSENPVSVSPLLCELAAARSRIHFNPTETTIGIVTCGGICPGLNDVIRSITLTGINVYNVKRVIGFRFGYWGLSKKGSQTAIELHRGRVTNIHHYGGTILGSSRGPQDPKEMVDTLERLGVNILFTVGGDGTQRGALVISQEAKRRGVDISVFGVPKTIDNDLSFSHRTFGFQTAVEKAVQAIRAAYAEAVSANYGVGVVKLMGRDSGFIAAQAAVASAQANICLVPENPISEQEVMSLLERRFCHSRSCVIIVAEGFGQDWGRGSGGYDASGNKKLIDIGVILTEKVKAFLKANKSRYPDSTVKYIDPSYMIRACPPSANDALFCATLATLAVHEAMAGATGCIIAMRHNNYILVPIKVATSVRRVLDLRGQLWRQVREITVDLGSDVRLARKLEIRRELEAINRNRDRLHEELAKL
# Sequence of Glucocorticoid receptor (Homo sapiens) (P04150 whole entry, looked up, the tested form may be a part): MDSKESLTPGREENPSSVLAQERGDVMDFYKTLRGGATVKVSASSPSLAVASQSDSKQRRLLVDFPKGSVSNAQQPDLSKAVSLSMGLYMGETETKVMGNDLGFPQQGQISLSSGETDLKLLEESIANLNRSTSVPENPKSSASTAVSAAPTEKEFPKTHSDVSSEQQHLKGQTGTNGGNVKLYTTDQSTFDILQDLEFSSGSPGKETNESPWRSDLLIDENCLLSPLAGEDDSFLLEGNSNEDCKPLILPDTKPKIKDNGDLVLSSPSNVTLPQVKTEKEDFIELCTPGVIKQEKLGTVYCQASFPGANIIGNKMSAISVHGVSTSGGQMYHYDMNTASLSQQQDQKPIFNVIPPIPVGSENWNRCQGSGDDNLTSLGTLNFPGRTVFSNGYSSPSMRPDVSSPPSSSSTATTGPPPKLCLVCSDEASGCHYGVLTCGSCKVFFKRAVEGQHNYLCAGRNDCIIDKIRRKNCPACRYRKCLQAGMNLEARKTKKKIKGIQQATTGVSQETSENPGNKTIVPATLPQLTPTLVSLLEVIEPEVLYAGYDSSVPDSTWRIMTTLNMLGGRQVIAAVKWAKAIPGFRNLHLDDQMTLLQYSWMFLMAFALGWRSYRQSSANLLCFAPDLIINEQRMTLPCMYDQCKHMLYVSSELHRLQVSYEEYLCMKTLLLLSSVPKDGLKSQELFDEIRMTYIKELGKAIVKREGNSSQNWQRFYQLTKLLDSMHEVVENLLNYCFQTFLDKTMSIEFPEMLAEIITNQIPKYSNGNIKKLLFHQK
smiles,measurement,setting,value
COc1cc(=O)n(C)c2c(OC[C@@H](O)C(C)(C)O)cccc12,"activity change, negative = inhibition",[1]; at 17.2 µM (top of the series),11.5% (inactive)
same,"activity change, negative = inhibition",[1]; at 38 µM (top of the series),3.48% (inactive)
same,"activity change, negative = inhibition",[2]; at 17.2 µM (top of the series),1.64% (inactive)
same,"activity change, negative = inhibition",[2]; at 38 µM (top of the series),5.18% (inactive)
same,"activity, negative = inhibition",[3]; at 17.2 µM (top of the series),-4.39% (inactive)
same,"activity, negative = inhibition",[3]; at 38 µM (top of the series),1.34% (inactive)
same,Potency,[4],> 46 µM (inactive) and > 20.6 µM (inactive)
same,Potency,[5],> 46 µM (inactive) and > 20.6 µM (inactive)
same,Potency,[6],inactive
same,outcome,[7],inactive
same,"activity change, negative = inhibition",[8],-2.03% (inactive)
same,max response,[8]; [15],-7.54%
same,max response,[8]; [16],-18.8%
same,Potency,[9],inactive
CCN(CC)CC#CCOC(=O)[C@@](O)(c1ccccc1)C1CCCCC1,"activity change, negative = inhibition",[1]; at 17.2 µM (top of the series),0.766% (inactive)
same,"activity change, negative = inhibition",[1]; at 38 µM (top of the series),-1.31% (inactive)
same,Potency,[10],3.98 µM (active) and 1.26 µM (active)
same,"activity, negative = inhibition",[3]; [17],-21.9% [at 38 µM] (inactive)
same,Potency,[4],> 46 µM (inactive) and > 20.6 µM (inactive)
same,Potency,[5],> 46 µM (inactive) and > 20.6 µM (inactive)
same,Potency,[6],inactive
same,Potency,[11],inactive
same,outcome,[7],inactive
same,"activity change, negative = inhibition",[8],-3.63% (inactive)
same,max response,[8]; [15],-6.72%
same,max response,[8]; [16],-11.7%
same,outcome,[12],inactive
same,Potency,[9],inactive
same,outcome,[13],inactive
same,Potency,AS120,inactive
same,Potency,CP238,inactive
same,Potency,CP250,inactive
same,Potency,CP262,inactive
same,Potency,CP265,inactive
same,Potency,FAB9,inactive
COCCc1ccc(OC[C@H](O)CNC(C)C)cc1,"activity change, negative = inhibition",[1]; at 17.2 µM (top of the series),15.8% (inactive)
same,"activity change, negative = inhibition",[1]; at 38 µM (top of the series),13.6% (inactive)
same,"activity change, negative = inhibition",[2]; at 17.2 µM (top of the series),1.88% (inactive)
same,"activity change, negative = inhibition",[2]; at 38 µM (top of the series),-1.17% (inactive)
same,"activity, negative = inhibition",[3]; at 17.2 µM (top of the series),-1.97% (inactive)
same,"activity, negative = inhibition",[3]; at 38 µM (top of the series),13.4% (inactive)
same,Potency,[4],> 46 µM (inactive) and > 20.6 µM (inactive)
same,Potency,[5],> 46 µM (inactive) and > 20.6 µM (inactive)
same,Potency,[6],inactive
same,Potency,[11],inactive
same,outcome,[7],inactive
same,"activity change, negative = inhibition",[8],1.2% (inactive)
same,max response,[8]; [15],10.9%
same,max response,[8]; [16],11.2%
same,outcome,[12],inactive
same,Potency,[9],inactive
same,outcome,[13],inactive
same,"activity, negative = inhibition","[14]; at 28.7 µM (top of the series), parasite line A",13.1% (inactive)
same,"activity, negative = inhibition","[14]; at 28.7 µM (top of the series), parasite line B",3.39% (inactive)
same,Potency,AS120,inactive
same,Potency,CP238,inactive
same,Potency,CP250,inactive
same,Potency,CP262,inactive
same,Potency,CP265,inactive
same,Potency,FAB9,inactive
CN(N=O)C(=O)N[C@H]1[C@@H](O)[C@H](O)[C@H](CO)O[C@@H]1O,"activity change, negative = inhibition",[1]; [17],22% [at 17.2 µM] (inactive)
same,Potency,[10],inactive
same,"activity change, negative = inhibition",[2]; [17],5.2% [at 17.2 µM] (inactive)
same,"activity, negative = inhibition",[3]; [17],-4.53% [at 17.2 µM] (inactive)
same,Potency,[4],> 20.6 µM (inactive)
same,Potency,[5],> 20.6 µM (inactive)
same,Potency,[6],inactive
same,Potency,[11],inactive
same,"activity change, negative = inhibition",[8],-1.88% (inactive)
same,max response,[8]; [15],-12.1%
same,max response,[8]; [16],-12.9%
same,outcome,[12],inactive
same,Potency,[9],inactive
same,outcome,[13],inactive
same,"activity, negative = inhibition","[14]; at 12.8 µM (top of the series), parasite line A",2.49% (inactive)
same,"activity, negative = inhibition","[14]; at 12.8 µM (top of the series), parasite line B",8.62% (inactive)
same,Potency,AS120,inactive
same,Potency,CP238,inactive
same,Potency,CP250,inactive
same,Potency,CP262,inactive
same,Potency,CP265,inactive
same,Potency,FAB9,inactive
